In all, about 25,000 sequences were measured (“ln(normalized median fluorescence intensity)”: median about 9.3, highest 2% from about 10 on). The sample holds the highest values, similar sequences and a random draw of the others, so the mix is not that of the screen.

This assay concerns PF3D7_0420300 AP2 domain 1 (GST-tagged). Briefly: gcPBM binding intensity (ln(normalized median fluorescence intensity)); higher = stronger DNA binding. In outline:
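Using an Agilent 4 × 180k array, primer-extended double-stranded 36-bp intergenic genomic probes and negative controls were exposed for 1 h to GST-fused P. falciparum DNA-binding domains expressed in E. coli. Binding was carried out in 1× PBS with 1% milk, 0.2 mg/ml BSA, 0.5% salmon testes DNA and 0.03% Triton X-100, and protein was detected with Alexa488 anti-GST antibody and a 488 nm scan. Binding intensity is the highest Masliner-normalised natural-log median intensity across replicate spots of either probe orientation.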
Regarding “AGCTATAATAAATATACACACATATATAAATATGTA [CACACA_site6583]”, the “gcPBM binding intensity (ln)” value worked out at 9.37.
TAATTCTTGTAAAATGTGCGCAGTAGATATAGTTTT: the “gcPBM binding intensity (ln)” value is 9.27.
Consider “TAAACAGACATATAAACACACATACATACATACATA [CACACA_site7215]”, for which the “gcPBM binding intensity (ln)” value came out at 9.56.
Turning to “TACAAACACCCATATACACACAAAAAAAAAATAAAA [CACACA_site5421]”, the “gcPBM binding intensity (ln)” value turned out to be 9.55.
As for GACATAAAATTCAAAGTGCATAAATAAAATAAACCC, the “gcPBM binding intensity (ln)” value amounted to 9.49.
As to “ATTCTAATTAGTAAAGTGCAGATAAAATGATGCCCT [GTGCAC_site9578]”, the “gcPBM binding intensity (ln)” value was 9.08.
As for “ATTGGACTATAAATAGGTACACATATATATATATAT [XGTACX_site7562]”, the “gcPBM binding intensity (ln)” value is 9.59.
For the sequence “ATAAAAAATATCACATAAAATAAAAAAAGAAAGGAT [XGTACX_negctrl_site294]”, the “gcPBM binding intensity (ln)” value came out at 9.62.
Regarding “GAAATAGAGAGACACACACACATATATTTATGTATT [CACACA_site7794]”, the “gcPBM binding intensity (ln)” value is 9.93.
Turning to “TTTTTTATATATGTGTGTGTGTGTGTGTCAAGTTTA [GTGCAC_negctrl_site460]”, the “gcPBM binding intensity (ln)” value stood at 10.3.
For the sequence “TTTGTTATGGTTTTCTCACACATATATATATATATA [CACACA_site4617]”, the “gcPBM binding intensity (ln)” value was determined as 9.5.
“TTTCTATTTCCTTCACATCTTTTCATCTTTTTTTTT [CACACA_negctrl_site1110]”: the “gcPBM binding intensity (ln)” value came to 9.71.
Then “CCATAAAACTATAATACACACATATAGATTAACATA [CACACA_site7849]”, with 9.7.
Take “AAAAAAAAAAAACATACACACACATATATATATATA [CACACA_site8452]”: the “gcPBM binding intensity (ln)” value was 9.9.
With “TATATATAAAAACACACACACACACCCTATAATTAT [CACACA_site4063]”, the “gcPBM binding intensity (ln)” value came to 10.3.
Regarding “GGATATAACAAACACACACACACATATATATATATT [CACACA_site4141]”, the “gcPBM binding intensity (ln)” value stood at 10.2.
With “CATACAGATATATATACACACATACAGATAAATACA [CACACA_site4592]” the figure was 9.83; with “CATATACACGAACACACACACATATAAATAAATATA [CACACA_site6379]”, 10.1; with “ATAAAATACAGATAAACACACATATAAACACCCATA [CACACA_site5381]”, 9.92.
For the sequence “TATTTATGTATATGCTGTACGCATTTGTGAAACATA [XGTACX_site4688]”, the “gcPBM binding intensity (ln)” value worked out at 9.06.
On to “AAAAAAAAAAAAAACACACACATACAGACAAAAATG [CACACA_site83]”, for which the “gcPBM binding intensity (ln)” value amounted to 10.1.
With “ATAATATGAAAACACACACACACACTAATAAAAAAA [CACACA_site8617]” the figure was 10.2; with “TACAAACAGACATATACACACAAAAAAAAAATAAAA [CACACA_site2562]”, 9.91; with “AAAAAAAAAAAAAAATGTACATTATACACATTATAT [XGTACX_site6824]”, 9.28.
For “TTATTATAAATGTTTTGTACGTACATCCGAAAATAA [XGTACX_site2175]”, the “gcPBM binding intensity (ln)” value was found to be 9.05.
As to “ATTATATTATATTATACATGCATAATATTATATAAA [TGCATGCA_site647]”, the “gcPBM binding intensity (ln)” value worked out at 9.17.
With “AATATACATAACAAGGTGCAAAAAATATTGTTCATA [GTGCAC_site9499]”, the “gcPBM binding intensity (ln)” value was found to be 9.5.
For “AAATTAAAAAAAAATAAATAAAAAAAAAAAAAAAAT [CACACA_negctrl_site1611]”, the “gcPBM binding intensity (ln)” value was determined as 9.35.
Then “TTTTTTATAGTACATTACCAAAAAAAAAAAAAAAAA [GTGCAC_negctrl_site549]”, with 8.32.
Then “TGTTCTTTGTTCAGCGCATGTAAAATAAAATAAAAT [TGCATGCA_site629]”, with 9.04; and “AATATATAGCTAAAAACACACAAATATATACGCATA [CACACA_site3608]”, with 9.69; and “TTTATTTTATCATTTGCACACGCACGCCCACATAAA [CACACA_site353]”, with 9.4.
For “AGAAATTATAAATACCTACACACTTATCAAAATAAA [CACACA_site2264]”, the “gcPBM binding intensity (ln)” value was determined as 9.55.
In the case of “TTTTTTATTTTAATGTATTATTTTTATGTAATATAT [GTGCAC_negctrl_site391]”, the “gcPBM binding intensity (ln)” value was found to be 9.23.
Take “TATATATATATGTGTAGTACAACAAATATGAAAAAT [XGTACX_site4059]”: the “gcPBM binding intensity (ln)” value worked out at 9.54.
For the sequence “TATACACGCGGACACACACACACACGCAAAAAAAAA [CACACA_site6377]”, the “gcPBM binding intensity (ln)” value is 10.1.
Regarding “AAAAAAAAAAAATACACACAAACACAAATTAAATAA [CACACA_site3809]”, the “gcPBM binding intensity (ln)” value is 9.88.
Turning to “CATACAGATGGACACACACACACACCCACAGACAAA [CACACA_site4431]”, the “gcPBM binding intensity (ln)” value turned out to be 10.1.
Then “TATATAAAGAAACACACACACACCTTATAATTATTA [CACACA_site4062]”, with 10; and “AAAATTTTTAGTTATACACACAACATAGAAAATATT [CACACA_site328]”, with 9.47.
Consider “AAAAAAAAAAGACACACACACAAATACAAATACATA [CACACA_site6334]”, for which the “gcPBM binding intensity (ln)” value amounted to 10.
Then “TAAAATATAATAAAATGTACACGCATGCAATAGAAT [XGTACX_site7434]”, with 9.65; and “TTTTTATTATAAGGTCGTACAATTGTAATTATTGTA [XGTACX_site1413]”, with 9.23; and “ATAAATATAGGACACACACACATATTATATATATAT [CACACA_site5658]”, with 10.1.
Turning to “TATAAAAATATATGCACACAAATAAAAAATTATATA [CACACA_site3629]”, the “gcPBM binding intensity (ln)” value came out at 9.44.
Consider “GAAGGAAATAATAGTAGTACAAATGGTAAGAAATAT [XGTACX_site5845]”, for which the “gcPBM binding intensity (ln)” value stood at 9.7.
“ATAATATGAAATATAACACACATATATAAAAACATT [CACACA_site866]”: the “gcPBM binding intensity (ln)” value came out at 9.72.
Turning to “GATGTATTCATACATGCACACGTACATATTTAAATA [CACACA_site9299]”, the “gcPBM binding intensity (ln)” value was 9.34.
On to “AAAAAAAAAAAAAAAACACACAGAAATATATATATA [CACACA_site4611]”, for which the “gcPBM binding intensity (ln)” value was found to be 9.55.
“CATACACAGAAACACACACACATATATACATATATA [CACACA_site1094]”: the “gcPBM binding intensity (ln)” value amounted to 10.1.
In the case of “CATATACAGAAACACACACACACATAAATAAATATA [CACACA_site1343]”, the “gcPBM binding intensity (ln)” value turned out to be 10.3.
With “TATAAAAATAAGCACACACACAAATATATATTTATT [CACACA_site922]” the figure was 10.1; with “GTAAAATTTACATAGAGTACTTATATTTTTTTCTGC [XGTACX_site3414]”, 8.96; with “AAAATACATAAACACACACACACACCGATATATATA [CACACA_site9186]”, 10.3.
With “ATTAAACCGTGGGAGCACACACACACACACACACAT [TGCATGCA_negctrl_site72]” the figure was 10.8; with “TTAAATATAAAAAGTAGTACATTTATATTTACCATA [XGTACX_site2962]”, 8.96.
Then “TTTTAAATAAAAAAATTAAATTAAAATATATAAAAA [XGTACX_negctrl_site490]”, with 8.82.

Values taken from the supplement of paper PMC11417369.
